Measured values: PubChem BioAssay (NCI)
Compounds without any hit were thinned out: in the full panel of roughly 83,000, 20% have a hit.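 Method: cells in 96-well plates; compound added at one concentration; 48 h incubation; percent growth measured; values under 10 scored active.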 Calls of active or inactive are those of the source.

tested on: A498 renal; test: NCI-60 one-dose screen, 48 h (100 = growth as untreated, 0 = no growth, -100 = all killed); details: 10 µM unless noted

Q: `COc1cc2cc(Oc3cccc(NC(=O)Nc4cc(C(F)(F)F)cc(C(F)(F)F)c4)c3)c(C)nc2cc1OC` was tested. Which growth did it give?
A: -11.5% (active)

Q: Which growth does the source give for `Cc1cc(Cl)nc(N(CCNc2ccnc3cc(Cl)ccc23)Cc2ccccn2)n1` here?
A: 85.8% (inactive)

Q: With `COc1ccc(C(=O)c2cc(OC)c(OC)c(OC)c2)cc1O` as the molecule, how does the growth read?
A: 75% (inactive)

Q: How did the growth turn out when `N#C/C(=C\c1ccc([N+](=O)[O-])s1)c1nc2cc(Br)ccc2s1` was run?
A: 109% (inactive)

Q: `Brc1ccc2[nH]cc(-c3cncn3CCc3ccccc3)c2c1` was tested. Which growth did it give?
A: 29.3% (inactive)

Q: How did the growth turn out when `Cc1c(C)c([N+](=O)[O-])c(C)c([N+](=O)[O-])c1C` was run?
A: 94.3% (inactive)

Q: Which growth does the source give for `COc1ccc(C(=O)CC#N)cc1` here?
A: 109% (inactive)

Q: For `O=C(/C=C/c1c(-c2ccc(Cl)cc2)nn(-c2ccccc2)c1C(F)(F)F)c1ccc(Cl)cc1`, which growth is on record?
A: 87.6% (inactive)

Q: With `Cc1ccc(NS(=O)(=O)c2ccc(-c3cnc(C4CC4)o3)cc2)cc1C(F)(F)F` as the molecule, how does the growth read?
A: 47% (inactive)

Q: How did the growth turn out when `CC(C)c1ccc(Nc2ccc3c(OCCCN4CCN(C)CC4)cccc3n2)cc1` was run?
A: 77.8% (inactive)

Q: `CCN(c1ccccc1)S(=O)(=O)c1cc([N+](=O)[O-])ccc1Cl` was tested. Which growth did it give?
A: 71.9% (inactive)

Q: How did the growth turn out when `C=C1C(=O)O[C@H]2[C@H]1CC/C(CNS(=O)(=O)c1cccc3ccccc13)=C\CC[C@@]1(C)O[C@@H]21` was run?
A: 70.9% (inactive)

Q: Which growth does the source give for `COc1cc(C(=O)Nc2cc3c(cc2Oc2cc(C)cc(C)c2)C(=O)N(C)[C@@H](CC(=O)N(C)O)C(=O)N3)c(Br)c(OC)c1OC` here?
A: -56.7% (active)

Q: With `Cc1c2cc[nH]c(=O)c2c(C)c2c1[nH]c1cc(OCCN3CCN(C)CC3)ccc12` as the molecule, how does the growth read?
A: -29.1% (active)
